# ChEMBL document CHEMBL3988442, “University of Dundee, Small-Polar-MMV Screening Library” (2021)
# Hit rate of the full screen: of about 48,000 compounds, about 13,000 (27%) showed an effect of 50% or more. This is one part of the list.
# Test system: Wolbachia pipientis
# Experiment: Anti-Wolbachia Cell-Based Screen
# Type: functional
# Parameters: scale not given: in the data most compounds retested in dose-response had high values
# Conditions: 5 µM
row,SMILES,Percent Effect
1,CN(Cc1ccncc1)C(=O)Nc1cnn(CC2CCCO2)c1 (stereo not given),-18.51%
2,Nc1nccc(NCc2cc3n(n2)CCCN(C2CCCCC2)C3)n1,13.65%
3,Cc1cc2[nH]cc(C(=O)N3CCCCC3c3ccc(F)cc3)c(=O)n2n1 (stereo not given),-0.32%
4,Cc1ccc([C@@H]2CN(S(=O)(=O)N3CCC(C)CC3)C[C@H]2N(C)C)cc1,5.444%
5,CC(CNC(=O)CCCc1ccccn1)c1ccsc1 (stereo not given),1.971%
6,Cc1ccoc1C(=O)N1CCC(n2cc(-c3ccsc3)nn2)CC1,-24.55%
7,Cc1cc(CN(C2CC2)C(C)C(C)C)on1 (stereo not given),26.3%
8,CCS(=O)(=O)N1CCC2(CCN(Cc3ccc(C)o3)C2)C1 (stereo not given),-25.86%
9,NCc1cccc(-c2cccnc2C(=O)NCCN2CCCC2)c1,177.6%
10,CN(C)S(=O)(=O)CCCOc1cccc(-n2ccnc2)c1,-3.335%
11,CCc1nnc(N[C@H](C)c2cccc(OC)c2)o1,-47.91%
12,Cn1cc(-c2ncnc3c2CCN(CC2CCOC2)CC3)cn1.O=C(O)C(F)(F)F (stereo not given),97.72%
13,CN(C)CCN1CCOCC2(CCCN(C(=O)c3cccc(O)c3)C2)C1 (stereo not given),-3.261%
14,Cc1cccc(C2CCCN2C(=O)CCS(C)(=O)=O)c1C (stereo not given),-5.02%
15,COc1ccccc1NC(=O)NC(C)c1nc[nH]n1 (stereo not given),-1.106%
16,COc1ncccc1C(=O)N1CCC(c2nc3c(C)cccc3[nH]2)CC1,-11.64%
17,C[C@H]1CN(C(=O)c2cccnc2)C[C@@]12CCN(CCN1CCCC1)C2=O,107.9%
18,O=C(NCc1ccc2c(c1)CCCO2)c1cn2c(n1)CNCC2,-2.912%
19,Cc1ccc(S(=O)(=O)NCC(C)(C)N)c(F)c1.Cl,102.6%
20,O=C(CCCn1ccnc1)N1CCC2(CC1)[C@H](O)C[C@@H]2OCCO,0.2303%
21,FC(F)C(F)(F)COCc1ncnn1-c1ccc2c(c1)OCO2,-0.1872%
22,CN(C)C(=O)C1CCC2(CCN(C(=O)Nc3ccccc3)CC2)O1 (stereo not given),111.7%
23,CC(C)NC(=O)c1cc2c([nH]c1=O)CC(c1cccs1)CC2=O (stereo not given),-15.67%
24,O=C(N[C@@H]1CN(Cc2cccs2)[C@@H]2COC[C@@H]21)C1CCC1.O=C(O)C(F)(F)F,-6.502%
25,CN(C)C[C@H]1C[C@@H]2CN(C(=O)c3ccco3)C[C@@H]2O1,-6.391%
